Shown are actives, neighbours in structure and some others; about 3.6% of the full set was active somewhere.
Pf apPOL inh: Pf-apPOL DNA polymerase inhibition | Recombinant Pf-apPOL, molecular beacon fluorescence, 1.5 h | inhibition, % at 10 µM | 210,000 tested, 0.25% active | AID 1794808
mHTT CaM bind: inhibitors of human mutant huntingtin-calmodulin interaction. P42858. AlphaScreen His-mHTT/GST-CaM binding, luminescence. inhibition, % at 15 µM. 190,000 tested, 3.6% active. AID 1671202;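 note: 0% = both proteins with DMSO and 100% = one protein alone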
Numbers without * were called inactive; i = inactive; . = not tested or not shown; + = active, no number; ! = not active in a repeat. Cut-off read from the data, not from the text of the source: active = inhibition above about 50%; inactive = the rest.

SMILES | Pf apPOL inh | mHTT CaM bind
CCCc1cc2c(=O)c(-c3ccc4c(c3)OCCCO4)coc2cc1OCC(=O)OCC | -1 | -24
CS(=O)(=O)N(Cc1ccc(C(=O)Nc2ccc(F)cc2)cc1)c1ccccc1 | 50* | -5
Cc1ccccc1CNC(=O)c1csc(-c2ccc(C)n2C)n1 | 2 | 82*
O=C(c1ccccn1)N1CCC(n2nc(-c3ccsc3)ccc2=O)CC1 | -6 | 32
S=c1[nH]c2c(Cl)cc(Cl)cc2o1 | 14 | .
COc1ccc(OC)c(NC(=O)c2c(NCc3cccnc3)sc3c2CCC3)c1 | -14 | 81*
CCN(CC)CCNC(=O)c1cc2c(s1)CN(C1CCCC1)C2 | 0 | 3
COc1cccc(N2C(=O)C(=Cc3ccc(O)c(O)c3)SC2=S)c1 | -60 | 98*
CC(C)(C)C1(O)CC(C(F)(F)F)=NN1C(=O)c1ccc(I)cc1 (centres undefined) | -1 | -15
COCC(=O)NCCc1ccc(OC)c(OC)c1 | 98* | 3
Cc1cccc(NC(=O)C(=O)NCc2ccccn2)n1 | -5 | -11
O=C1/C(=C/c2ccc([N+](=O)[O-])cc2)C=C(c2ccccc2)N1c1ccccc1 | -4 | 4
C=CS(=O)(=O)c1sc(Cl)c(N2CCOCC2)c1[N+](=O)[O-] | -3 | 60*
O=C1CN(C(=O)c2ccc(F)cc2)C(c2ccc(F)cc2)c2cc(F)ccc2N1 (centres undefined) | -10 | 3
COc1ccc(CNC(=O)[C@@H]2CC=C[C@@H]3CCN(Cc4ccc(Cl)c(Cl)c4)C(=O)[C@@H]32)cc1 | -8 | 94*
O=C(NCC1CCN(C(=O)c2cc3ccccc3o2)CC1)c1nc2ccccc2s1 | -22 | 1
O=C(NNC(=O)c1cc2cc(Br)ccc2oc1=O)c1ccc(O)cc1O | 73* | 54*
O=C(CC1CCCC1)N1CCC(c2ccn3ncc(C(=O)N4CCCC4)c3c2)CC1 | -6 | 6
N#Cc1cccc(NC(=O)CSc2nc3c(c(=O)[nH]2)CN(Cc2ccccc2)CC3)c1 | -6 | 54*
O=[N+]([O-])c1ccc(C2Nc3c(cccc3[N+](=O)[O-])C3C=CCC32)cc1 (centres undefined) | 1 | 11
Cc1nc2cc(-c3noc(CCc4ccccc4)n3)ccc2o1 | 1 | -32
O=C(CSc1cn(Cc2ccccc2Cl)c2ccccc12)N1CCCCC1 | -7 | 53*
Cc1ccc(S(=O)(=O)NC(C)C2C3CC4CC(C3)CC2C4)c(C)c1 (centres undefined) | -4 | -5
O=C(c1nn2c(c1Cl)NC(c1ccccc1)CC2C(F)(F)F)N1CCCCC1 (centres undefined) | -1 | 14
CCOc1ccc(N2C(=O)CCC2(C)C(=O)NCCC(C)C)cc1 (centres undefined) | -3 | -2
SMILES | Pf apPOL inh | mHTT CaM bind
Oc1ccc2ccccc2c1SSc1c(O)ccc2ccccc12 | 0 | 100*
CCOC(=O)c1ccc(NC(=O)C2CCN(c3nccnc3Oc3ccccc3)CC2)cc1 | -2 | 5
Cn1c(CN2CCN(C(=O)c3ccc(Br)o3)CC2)nc2ccccc21 | -4 | -3
Cc1c(Cl)cccc1NC(=O)CN(C)S(=O)(=O)c1ccc2[nH]c3c(c2c1)CCCC3 | -1 | 52*
COc1cccc(OCC(=O)NC2CC(O)C(CO)C2)c1 (centres undefined) | -5 | -3
CC(=O)c1cccc(NC(=O)c2cccc(Br)c2)c1 | -4 | -21
CC(C)CN1CCn2cc(C(=O)N3CCN(c4cccc(Cl)c4)CC3)nc2C1 | -1 | 86*
O=c1oc(-c2ccccc2Cl)nc2c1cnn2-c1ccccc1 | -3 | 90*
COc1ccccc1C1=NN(C(=O)CN2CCCCC2C)C(c2cccc(F)c2)C1 (centres undefined) | -5 | 9
CC(C)C1C(=O)N(Cc2cn(Cc3ccco3)nn2)CCS(=O)(=O)N1Cc1ccc(-c2ccc(F)nc2)cc1 (centres undefined) | -7 | 60*
COc1ccccc1[C@H]1C(c2cccc(C)c2)=NN(c2ccccc2)[C@@H]1CO | -1 | 86*
COc1cccc2cc(C(=O)Nc3nnc(Cc4ccc(Cl)s4)o3)oc12 | -12 | -8
Cc1cc(C)cc(C(=O)NCc2ccc3c(c2)nnn3C)c1 | -2 | -3
COc1ccc(C(=O)C=Cc2ccc3c(c2)OCCO3)c(OCc2ccccc2)c1 | -22 | 16
COc1ccc(CNC(=O)C2c3ccccc3CC(=O)N2C(C)C)cc1OC (centres undefined) | -1 | 7
COc1cc(OC)c(OC)cc1/C=C1\Cc2ccccc2C1=O | -5 | 0
Cc1ccc(C2=NN(C(=O)CN3CCOCC3)C(c3ccccc3Cl)C2)cc1 (centres undefined) | -7 | 48
CCC(C)(C(=O)NC1CCCC1)N(CC1CCCO1)C(=O)c1cnccn1 (centres undefined) | -1 | -1
COc1cc(-c2noc(C)c2C#Cc2ccc(N)cc2)cc(OC)c1OC | -4 | 13
O=C(Nc1ccc(F)cc1)C1CC(=O)N(CCc2c[nH]c3ccc(F)cc23)C1 (centres undefined) | 0 | -1
CC(C)CC(C(=O)Nc1cccc(C(F)(F)F)c1)N1C(=O)c2ccccc2C1=O (centres undefined) | -1 | 57*
CCn1c(=O)c(C(=O)NC2CC2)nc2cc(C)c(C)cc21 | -6 | -2
CCn1c(/C=C/c2ccc(OC)cc2)nc2ccccc21 | 12 | -6
O=C(NCc1ccco1)C(=O)Nc1ccc2c(c1)OCO2 | -2 | 0
Cc1nc2cccnc2n1C1CCN(C(=O)Nc2ccc3c(c2)CCC3)C1 (centres undefined) | -1 | 25
SMILES | Pf apPOL inh | mHTT CaM bind
CSc1ccc(C2C(C#N)=C(N)Oc3cc(N(C)C)ccc32)cc1 (centres undefined) | -4 | 42
COc1ccccc1CNS(=O)(=O)c1ccc(C)c([N+](=O)[O-])c1 | -1 | -1
COc1ccc(NC(=O)CN(c2cc(C(F)(F)F)ccc2Cl)S(C)(=O)=O)cc1OC | 5 | 8
Cc1ccc2n1CCN(C(=O)NCc1ccccc1)C2C(C)C (centres undefined) | -4 | 2
COc1ccc(-c2cc3n(n2)CCCN(C(=O)c2ccco2)C3)cc1 | -10 | 9
COc1ccc(OC)c(Nc2nc(CC(=O)NCCc3c[nH]c4ccccc34)cs2)c1 | -4 | 53*
Cc1ccc(CNS(=O)(=O)c2ccc3[nH]c4c(c3c2)CCCCC4)cc1 | -10 | 10
Cc1nc(CCNC(=O)C2CCCN2C(=O)c2cccc(Br)c2)cs1 (centres undefined) | -4 | -7
CCCOc1ccc(C(=O)N2CCCCC2)cc1OC | -1 | -6
COc1cccc(C2C(N3C(=O)c4ccccc4C3=O)C(=O)N2c2ccc(Cl)cc2C)c1 (centres undefined) | -9 | -3
CN(CCO)CCCCOc1ccc2c(c1)C(=O)c1cc(OCCCCN(C)CCO)ccc1-2 | -1 | 60*
Cc1oc2ccc(OCc3cccc(F)c3)cc2c1C(=O)O | 56* | 10
Cc1ccc(Cl)cc1N1CCN(C(=O)c2ccc(Cn3cncn3)cc2)CC1 | -4 | 89*
COc1ccccc1OCC(=O)NCCN1CCN(c2ccccc2OC)CC1 | -14 | -14
CN(Cc1ccco1)S(=O)(=O)c1ccc2[nH]c3c(c2c1)CCCCC3 | -4 | 78*
Cc1ccc(NC(=O)/C(=C\c2ccc3c(c2)OCO3)NC(=O)c2ccccc2Cl)cc1 | 7 | 8
Cc1ccccc1C1C(C#N)=C(N)OC2=C1C(=O)CCC2 (centres undefined) | -1 | -8
Cc1cccc(C(=O)Nc2c3c(nn2-c2ccc(C)cc2C)CS(=O)(=O)C3)c1 | -5 | 2
COc1ccccc1NC(=O)N1CCc2cn(C)c3cccc(c23)C1 | -1 | 51*
COc1ccccc1NC1=CC(=O)CC(C)(C)C1 | -5 | -5
COCCNC(=O)c1nn(-c2ccccc2OC)c(=O)c2ccccc12 | -1 | -6
COc1ccc(N2COc3ccc(Cl)cc3C2)cc1 | 2 | 73*

From PubChem BioAssay
